Source: PubChem BioAssay (NCI)
About 83,000 compounds went through this panel and 20% of them were active in at least one assay; those are over-represented in the sample as a whole.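 Cell lines were cultured in 96-well plates, exposed to a single compound concentration, and assessed for percent growth 48 hours later.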 Activity calls are given as the source filed them. Rule for the calls: active = growth percent below 10; inactive = the rest.

Legend:
Experiment in all cases: NCI-60 one-dose screen, 48 h (100 = growth as untreated, 0 = no growth, -100 = all killed)
Settings in all cases: 10 µM
NCI-H23 lung = tested on: NCI-H23 lung
NCI-H226 lung = tested on: NCI-H226 lung
NCI-H322M lung = tested on: NCI-H322M lung
HOP-62 NSCLC = tested on: HOP-62 NSCLC
NCI-H460 lung = tested on: NCI-H460 lung
HOP-92 NSCLC = tested on: HOP-92 NSCLC
NCI-H522 lung = tested on: NCI-H522 lung
A549/ATCC NSCLC = tested on: A549/ATCC NSCLC
786-0 renal = tested on: 786-0 renal
COLO 205 colon = tested on: COLO 205 colon

Measured: growth

N#Cc1c(NC(=O)c2ccc(C(O)(C(F)(F)F)C(F)(F)F)cc2)sc2c1CCC(=O)C2
inactive: NCI-H322M lung 19.1%
active: NCI-H23 lung -81% | NCI-H226 lung -57.2% | HOP-62 NSCLC -17% | NCI-H460 lung 7.12% | HOP-92 NSCLC -55.7% | NCI-H522 lung -71.2% | A549/ATCC NSCLC 9.39% | 786-0 renal -47.7% | COLO 205 colon -89.3%

N#Cc1ccc(-c2nn(-c3ccc(C(=O)O)cc3)cc2CNc2cc(Cl)cc(C(F)(F)F)c2)cc1
active: NCI-H23 lung -12.8% | NCI-H226 lung 4.02% | HOP-62 NSCLC 6.03% | NCI-H460 lung 6.19% | HOP-92 NSCLC -26.6%
inactive: NCI-H322M lung 36.4% | NCI-H522 lung 19.5% | A549/ATCC NSCLC 29.7% | 786-0 renal 11.5% | COLO 205 colon 55.7%

Clc1cccc(N/N=C/c2c[nH]c3ccccc23)n1
inactive: NCI-H23 lung 57.3% | NCI-H226 lung 50.7% | NCI-H322M lung 65.9% | HOP-62 NSCLC 46.9% | NCI-H460 lung 28.9% | NCI-H522 lung 16.1% | A549/ATCC NSCLC 56.4% | 786-0 renal 13.7% | COLO 205 colon 37.2%
active: HOP-92 NSCLC -10.8%

O=C(N/N=C/c1ccc(-c2cccc([N+](=O)[O-])c2)o1)c1[nH]c2ccc(Br)cc2c1-c1ccccc1
active: NCI-H460 lung 9.61% | NCI-H522 lung -48.4% | A549/ATCC NSCLC 0.801% | 786-0 renal 5.31% | COLO 205 colon -65.4%
inactive: NCI-H23 lung 17.6% | NCI-H226 lung 16.2% | NCI-H322M lung 54% | HOP-62 NSCLC 38.7% | HOP-92 NSCLC 55.7%

NC1=NC(c2ccccc2Cl)N=C(Nc2nn[nH]n2)N1 (stereo not given)
inactive: NCI-H23 lung 106% | NCI-H226 lung 105% | NCI-H322M lung 111% | HOP-62 NSCLC 108% | NCI-H460 lung 108% | HOP-92 NSCLC 95.3% | NCI-H522 lung 102% | A549/ATCC NSCLC 103% | 786-0 renal 103% | COLO 205 colon 116%

COc1ccc(C2NC(=S)NC(C)=C2C(=O)OC(C)C)cc1OC (stereo not given)
inactive: NCI-H23 lung 111% | NCI-H226 lung 94.8% | NCI-H322M lung 96.8% | HOP-62 NSCLC 103% | NCI-H460 lung 114% | HOP-92 NSCLC 101% | NCI-H522 lung 102% | A549/ATCC NSCLC 114% | 786-0 renal 93.2% | COLO 205 colon 140%

CN1CCc2c(sc3ncnc(N/N=C/c4cn(-c5ccccc5)nc4-c4ccc(Br)cc4)c23)C1
inactive: NCI-H226 lung 81.2% | NCI-H322M lung 33.5% | HOP-62 NSCLC 54.6% | NCI-H460 lung 18.7% | HOP-92 NSCLC 71.8% | NCI-H522 lung 54.7% | A549/ATCC NSCLC 25.3% | 786-0 renal 65.7%
active: NCI-H23 lung 8.68% | COLO 205 colon 5.81%

CCOC(=O)C1=C(N)N(c2ccccc2)C2=C(C(=O)CC(C)(C)C2)C1c1ccc(Cl)cc1 (stereo not given)
active: COLO 205 colon -17.7%
inactive: NCI-H23 lung 48.9% | NCI-H226 lung 70.4% | NCI-H322M lung 64.9% | HOP-62 NSCLC 80.7% | NCI-H460 lung 13% | HOP-92 NSCLC 69.5% | NCI-H522 lung 38.4% | A549/ATCC NSCLC 33.9% | 786-0 renal 67.3%

C=C1CC[C@H](C(=C)C)[C@H]2C=C(C)C(=O)C3=C(C(=O)[C@@](C)(O)C3)[C@H]12
active: NCI-H23 lung -63.9% | NCI-H226 lung -57.8% | NCI-H322M lung -96.9% | HOP-62 NSCLC -72.7% | NCI-H460 lung -45.6% | HOP-92 NSCLC -90.8% | NCI-H522 lung -88.6% | A549/ATCC NSCLC -50.4% | 786-0 renal 2.21% | COLO 205 colon -88.7%

C=C1CCC2C3(C)COC(c4c(F)cccc4F)OC3CCC2(C)C1CC(O)C1=CCOC1=O (stereo not given)
inactive: NCI-H23 lung 83.5% | NCI-H226 lung 79.3% | NCI-H322M lung 108% | HOP-62 NSCLC 86% | NCI-H460 lung 89.2% | HOP-92 NSCLC 55.4% | A549/ATCC NSCLC 71.9% | 786-0 renal 19.1% | COLO 205 colon 42.4%
active: NCI-H522 lung -33.8%

CCCCCCCCCCCCCCCCCCCC(=O)NCCc1c[nH]c2ccc(OC(=O)NOCCOCCOCCOCCOCCOCCOCCOCCOCCOCCOCCOCCOCCOCCOCCOCCOCCOCCOCCOCCOCCOCCOC)cc12
inactive: NCI-H460 lung 16% | 786-0 renal 35.4%
active: NCI-H23 lung 9.6% | NCI-H226 lung -23.3% | NCI-H322M lung -8.92% | HOP-62 NSCLC -30.7% | HOP-92 NSCLC -17.5% | NCI-H522 lung -83.4% | A549/ATCC NSCLC 8.54% | COLO 205 colon -100%

O=C(COc1ccc(NC(=O)Nc2ccc(Cl)cc2)cc1)N=Nc1c(O)[nH]c2ccc([N+](=O)[O-])cc12
active: HOP-92 NSCLC -36.2% | NCI-H522 lung 8.06%
inactive: NCI-H23 lung 21.4% | NCI-H226 lung 22.4% | NCI-H322M lung 53.3% | HOP-62 NSCLC 35.7% | NCI-H460 lung 17.5% | A549/ATCC NSCLC 105% | 786-0 renal 53.6% | COLO 205 colon 23%

O=C1CCC(N2Cc3c(C#CCCCNC(=O)c4ccc(NC(=O)[C@@H]5NC6(CCCCC6)[C@@]6(C(=O)Nc7cc(Cl)ccc76)[C@H]5c5cccc(Cl)c5F)cc4)cccc3C2=O)C(=O)N1 (stereo not given in full)
inactive: NCI-H23 lung 74.4% | NCI-H226 lung 24.1% | NCI-H322M lung 77.5% | HOP-62 NSCLC 72.7% | NCI-H460 lung 33.1% | HOP-92 NSCLC 39.3% | NCI-H522 lung 70.3% | A549/ATCC NSCLC 34.5% | 786-0 renal 48.4% | COLO 205 colon 70.5%
